Screens from PubChem.
Shown are actives, neighbours in structure and some others; about 1.4% of the full set was active somewhere.
Glioma ERSR ind: qHTS for Inducers of the Endoplasmic Reticulum Stress Response (ERSR) in Human Glioma: qHTS; Potency, µM, inactives show top-dose activation, hits mostly activators; U87-MG GRP78 promoter luciferase reporter, 16 h; 420,000 compounds, 0.02% hits; further: potency means the concentration at half of the fitted maximal effect; series mostly up to about 76 µM; % of control where 0% means no effect; nearly all actives have a fitted effect of over 35% in size
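ERSR induction read as luciferase luminescence (Bright-Glo, 10 min at room temperature) in stably transfected human U87-MG glioma cells exposed to compounds for 16 h, using GRP78 as sensor.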
RXFP1 agonist: qHTS Assay for Agonists of the Relaxin Receptor RXFP1; Relaxin receptor 1 (Homo sapiens), Q9HBX9; HEK293T-RXFP1 cAMP TR-FRET, 30 min; response scale: percent of porcine relaxin response, buffer zero; Potency, µM (titrated, usually from 57.5 µM), without a hit: at the highest dose activation, hits mostly activators; 370,000 compounds, 0.3% hits; AID 2676, 2010; further: potency means the concentration at half of the fitted maximal effect; on the % scale 0 is the no-effect control and ±100 the full control effect; nearly all actives have a fitted effect of over 60% in size
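Agonist response is measured as cAMP accumulation in an RXFP1-transfected HEK293T line under PDE4 inhibition. Values are scaled between buffer-only and 29 nM porcine relaxin, and EC50s come from standard Hill equation fits.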
RXFP1 antagonist: qHTS Assay for Antagonists of the Relaxin Receptor RXFP1. Relaxin receptor 1 (Homo sapiens), Q9HBX9. HEK293-RXFP1, relaxin-stimulated cAMP HTRF, 30 min; hits give low values. activity change, negative = inhibition, % at 57.5 µM. 350,000 compounds, 0.59% hits;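 active means activity change of -60% or lower, but not beyond a set lower limit; inconclusive means change between -60% and -40%, or beyond the set limit; inactive means change above -40%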; further: on the % scale 0 is the no-effect control and ±100 the full control effect
KCNH2 3.1 block: qHTS for Inhibitors of KCHN2 3.1: Mutant qHTS; activity change, % (tested at about 1.8 µM); Potassium voltage-gated channel subfamily H member 2, brain isoform KCNH2 3.1 (human); U2OS KCNH2 3.1, thallium flux FluxOr; hits give low values; 340,000 compounds, 0.95% hits;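 active means maximum activity change below -70%; inconclusive means maximum activity change from -70% to -50%; inactive means maximum activity change above -50%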;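 further: thallium influx rate constant from kinetic fluorescence after stimulation buffer; on the % scale 0 is the no-effect control and ±100 the full control effect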
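Virally transduced U2OS (3.1 isoform, 4 h infection in dark at RT) → overnight 37 C → FluxOr + Red40 in HBSS/HEPES, 45 min → stimulation buffer, 2 min kinetic read → rate constant vs DMSO controls.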
KCNH2 WT inh: qHTS for Inhibitors of KCHN2 3.1: Wildtype qHTS. AID 720551, 2013. activity change, % at 1.84 µM. U2OS, BacMam KCNH2, thallium flux FluxOr; hits give low values. 340,000 compounds, 0.37% hits. Voltage-gated inwardly rectifying potassium channel KCNH2 (Homo sapiens), Q12809;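 active means maximum activity change below -70%; inconclusive means maximum activity change between -70% and -50%; inactive means maximum activity change above -50%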; further: on the % scale 0 is the no-effect control and ±100 the full control effect
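U2OS cells transduced with wild-type KCNH2 virus are loaded with FluxOr dye for 45 min, and thallium flux is measured in kinetic reads before and after stimulation buffer. Rate constants are normalized to DMSO controls.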
PTHR1 ag: qHTS for PTHR1 Agonists: Primary Screen. Parathyroid hormone/parathyroid hormone-related peptide receptor (Homo sapiens), Q03431. HEK293 GP2 PTHR1 cells, GloSensor cAMP luminescence, 1 h. Potency, µM (doses to about 115 µM), inactives show at the top dose activation, usual class: activators. 410,000 compounds, 0.075% hits; further: potency means the concentration at half of the fitted maximal effect; nearly all actives have a fitted effect of over 55% in size
Target sequence (Q03431 whole entry, looked up): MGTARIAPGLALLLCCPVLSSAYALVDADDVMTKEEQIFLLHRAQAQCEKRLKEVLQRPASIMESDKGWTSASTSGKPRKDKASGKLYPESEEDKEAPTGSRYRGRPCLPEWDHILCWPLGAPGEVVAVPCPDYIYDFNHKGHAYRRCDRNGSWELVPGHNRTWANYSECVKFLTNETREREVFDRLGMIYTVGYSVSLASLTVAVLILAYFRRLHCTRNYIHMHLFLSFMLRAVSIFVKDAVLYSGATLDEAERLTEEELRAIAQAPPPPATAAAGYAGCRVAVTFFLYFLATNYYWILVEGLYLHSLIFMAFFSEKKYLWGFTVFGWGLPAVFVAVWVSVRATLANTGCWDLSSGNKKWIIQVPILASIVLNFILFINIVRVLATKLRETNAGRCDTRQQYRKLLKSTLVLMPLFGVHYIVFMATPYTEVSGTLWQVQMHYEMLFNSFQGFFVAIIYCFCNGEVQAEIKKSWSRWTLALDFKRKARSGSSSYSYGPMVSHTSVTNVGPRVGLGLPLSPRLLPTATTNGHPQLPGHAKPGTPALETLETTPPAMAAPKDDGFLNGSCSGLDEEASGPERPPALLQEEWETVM
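HEK-293-derived GP2 cells expressing PTHR1 and a GloSensor cAMP reporter, 3,000/well, plated overnight, given luciferin plus IBMX (each 0.5 mM as added) for 1 h at 37 °C, then compound for 1 h at 37 °C. Luminescence was read after 15 min at room temperature.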
Active calls of the source: *; i = inactive; ? = inconclusive; / = no result shown; ! = a repeat was not active; [ ] = remark or other dose. Unless noted, the call rests on the fitted dose curve; in most records, active means well fitted curve in the direction sought with a large enough effect; inconclusive means small, poorly fitted or top-dose-only effect, or another doubt; inactive means no such curve, though single readings can be large; an effect the other way counts as inactive or inconclusive.

SMILES	Glioma ERSR ind	RXFP1 agonist	RXFP1 antagonist	KCNH2 3.1 block	KCNH2 WT inh	PTHR1 ag
CCOc1ccc(/C=C/[N+](=O)[O-])c2ccccc12	-12%	2%	-69*	-25	-7	-16%[57.5 µM]
O=C(Cc1ccccc1)Nc1ccccc1N1CCN(c2ccccc2)CC1	-5%	0%	-25	-70*	0	i
COc1ccc(NC(=O)CN2CCN(CC(=O)Nc3ccc(OC)cc3)CC2)cc1	-6%	0%	-5	-108*	-92*	-3%
O=C(NN=C1CCC(=NNC(=O)c2ccccn2)CC1)c1ccccn1	-6%	0%	-13	4	21	-13%
COc1ccc(-c2nc(O)c3cnccn23)cc1	-1%	-2%	19	3	9	-18%
COc1ccc(NC(=O)c2ccccc2)cc1NS(=O)(=O)c1ccc(F)cc1	-3%	1%	-3	18	6	i
Cc1ccc(C2=NC(C)(C)N=C2SCC(=O)Nc2ccc(Cl)cc2)cc1	-7%	0%	-64*	-8	-1	-21%
Cc1cccc(-n2c(SCC(=O)Nc3ccc4c(c3)OCO4)nnc2-c2ccoc2C)c1	-6%	0%	14	-71*	-90*	i
Nc1nnnn1-c1ccccc1	-2%	/	-74*	/	/	/
COc1ccc(CCC(=O)Nc2cccc(S(=O)(=O)N3CCCC3)c2)cc1OC	-4%	-2%	4	8	8	i
COC(=O)N/N=C(\C)c1ccc(OC(F)F)cc1OC(F)F	-4%	0%	21	3	0	i
Cc1cc(C)cc(Cn2cc(CN3CC(N(C)C)CS3(=O)=O)nn2)c1 (stereo unspecified)	/	/	/	/	/	-17%
Cc1ccc(C(c2nnnn2C2CCCC2)N2CCc3ccccc32)cc1 (stereo unspecified)	1%	-1%	-6	-38	5	-16%
CCOC(=O)c1c(N)nn(C(C)=O)c1-c1ccccc1	-1%	1%	8	-73*	-8	4%
O=C(NNc1cc(N2CCCC2)nc(N2CCCC2)n1)c1ccc([N+](=O)[O-])cc1	-3%	0%	-12	-90*	-41	-60%
COc1ccc(CNc2nc3c(c(=O)n(Cc4ccc(Br)cc4)c(=O)n3C)n2C)cc1	-3%	0%	-4	9	-12	-60%[57.5 µM]
CCOC(=O)N1CCN(C(=O)Cn2c(C)cc3ccccc3c2=O)CC1	-2%	0%	2	0	-9	-42%
OCC1(CCCc2ccccc2)CCN(C2CCSCC2)CC1	-3%	-2%	-2	1	26	i
COc1cccc(COC(=O)c2nn(-c3ccccc3)nc2N)c1	-2%	3%	5	/	-184*	25%
CCOC(=O)c1c(-c2ccc(-c3ccccc3)cc2)csc1NC(=O)CNCCN(C)C	-19%	0%	-103*	-16	13	i
Cc1ccc(C)c(C(=O)CCC(=O)Nc2ccc(N3CCN(C)CC3)cc2C)c1	0%	/	-6	-122*	-48	-32%
COc1ccc(CC(=O)Oc2ccccc2C)cc1	-1%	3%	-1	2	2	i
N=c1n(CC(=O)c2ccc([N+](=O)[O-])cc2)c2ccccc2n1Cc1ccc(Cl)cc1	-4%	0%	/	7	0	-18%
COC(=O)CSc1nnc(CNS(=O)(=O)c2ccc(C)cc2)n1C	-2%	-2%	-4	4	-253*	i
Cc1ccccc1C(=O)NN1C(=O)CSC1=S	-4%	4%	3	5	2	-22%
SMILES	Glioma ERSR ind	RXFP1 agonist	RXFP1 antagonist	KCNH2 3.1 block	KCNH2 WT inh	PTHR1 ag
CCC1CN(C(=O)N2CCC(C(=O)NCc3ccc(C)o3)CC2)c2cc(C)ccc2O1 (stereo unspecified)	1%	2%	2	3	4	-16%
COc1cc(NC(=O)CCN2CCN(C/C=C/c3ccccc3)CC2)cc(OC)c1	-1%	0%	5	-38	28	i
CN1CCN(C(=O)C2=C[C@H](c3ccc4c(c3)OCO4)C[C@H](OCCCCO)O2)CC1	-4%	/	/	-91*	-1	4%
OC(COc1ccc(Cl)cc1)CN1CCN(c2ccccc2)CC1 (stereo unspecified)	6%	0%	-3	-5	-10	-17%
COc1cc(C2Nc3cccc4cccc(c34)N2)cc(OC)c1OC(C)=O	-5%	0%	?	-12	-5	-1%[57.5 µM]
CC1CC(C)CN(CCCNC(=O)Cn2cccc2C(=O)c2ccccc2)C1 (stereo unspecified)	-5%	-1%	-13	10	49	-18%
COc1cc(OC)c(NC(=S)NCc2ccc(F)cc2)cc1Cl	-2%	0%	6	-107*	-28	i
CC(C)c1nnc(SCC(=O)N2CCOCC2)n1C	-4%	1%	7	12	-8	2%[57.5 µM]
CCCn1c(=O)c2ccccc2n2c(SC(C)C(N)=O)nnc12 (stereo unspecified)	-2%	6%	-6	5	-5	i
CCCCCC1CC(CC(=O)Nc2ccc([N+](=O)[O-])cc2)OC1=O (stereo unspecified)	-1%	-1%	22	-4	1	i
CCOc1ccc2[nH]c(=O)c(CN(CCO)C(=O)c3ccc(Br)cc3)cc2c1	-9%	0%	-3	-140*	-6	-3%[57.5 µM]
Cc1ccc(NS(=O)(=O)c2cccc(C(=O)NCC(c3cccs3)N3CCOCC3)c2)cc1 (stereo unspecified)	-4%	0%	1	-1	0	-27%
Cc1[nH]c2ccc(C(=O)NCCCN3CCCCC3)cc2c1C	0%	1%	-10	7	22	18µM*!
CN(C)c1ccc(N/C=C/C(=O)c2ccccc2)cc1	-2%	-3%	-110*	10	-25	-64%[57.5 µM]
COc1ccccc1CC(Cc1nc2ccccc2[nH]1)c1nc2ccccc2[nH]1 (stereo unspecified)	-6%	2%	-67*	-5	9	i
